# ELG1 genotoxic: induces genotoxicity in HEK293T cells with luciferase-tagged ELG1. 1.3% of 330,000 active. AID 504466. HEK293T ELG1-luciferase reporter, luminescence, 16 h. Potency, µM (titrated, usually from 46 µM), for the others: top-dose activity change, positive = activation, actives largely listed as activators; also: % of control where 0% means no effect; nearly all actives have a fitted effect of over 60% in size
#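 Step 1: seed 2,000 HEK293T ELG1-luciferase cells per well. Step 2: add compound or DMSO, incubate 16 hr at 37 °C. Step 3: ONE-Glo, 30 min at room temperature, read luminescence.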
# FLuc counter: inhibits or activates purified firefly luciferase, miR-21 counter-screen. Potency, µM (titrated, usually from 57.5 µM), for the others: at the highest dose activity change, negative = inhibition, most hits filed as inhibitors. 6.9% of 360,000 active. purified FLuc, Km substrates, luminescence inhibition. P08659;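 also: plate controls were vehicle for no effect and reference inhibitor for full effect; nearly all actives have a fitted effect of over 55% in size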
# Target sequence (P08659 whole entry, looked up): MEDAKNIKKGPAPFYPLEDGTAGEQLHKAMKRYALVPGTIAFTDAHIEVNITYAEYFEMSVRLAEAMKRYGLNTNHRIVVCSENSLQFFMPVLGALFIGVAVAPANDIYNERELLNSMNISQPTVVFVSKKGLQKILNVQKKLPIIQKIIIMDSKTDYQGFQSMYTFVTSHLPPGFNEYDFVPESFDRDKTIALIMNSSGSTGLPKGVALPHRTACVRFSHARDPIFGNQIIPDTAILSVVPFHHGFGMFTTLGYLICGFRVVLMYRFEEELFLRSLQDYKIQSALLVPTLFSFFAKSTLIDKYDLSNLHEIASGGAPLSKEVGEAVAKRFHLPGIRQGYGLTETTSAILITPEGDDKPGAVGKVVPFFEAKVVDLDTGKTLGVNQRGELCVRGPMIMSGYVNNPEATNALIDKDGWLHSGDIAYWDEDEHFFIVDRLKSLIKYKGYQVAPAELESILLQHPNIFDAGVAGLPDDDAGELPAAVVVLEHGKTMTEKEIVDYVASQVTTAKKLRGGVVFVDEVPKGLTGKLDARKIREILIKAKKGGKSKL
#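 Purified P. pyralis luciferase, 10 nM final, with Km-level 10 uM D-luciferin and 10 uM ATP in 50 mM Tris acetate pH 7.5, 10 mM Mg acetate, 0.01% Tween-20, 0.05% BSA; 6-point qHTS titration about 60 µM downward; luminescence read.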
# Rab9 promoter act: Rab9 promoter activation; Potency, µM (titrated, usually from 9.22 µM), for the others: at the highest dose activation, negative = inhibition, most hits filed as activators; 2.8% of 320,000 active; Huh7 Rab9 promoter-luciferase reporter, luminescence, 24 h; also: % of control where 0% means no effect; nearly all actives have a fitted effect of over 60% in size
#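 Measured in stably transfected Huh7 cells bearing a Rab9 promoter–luciferase construct: 24 h compound treatment at 37 °C, followed by luminescence detection.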
# SMN2 splice enh: enhancers of SMN2 splice variant expression; HEK293 SMN2-luciferase splicing reporter, luminescence, 30-36 h; Potency, µM (doses to about 46.1 µM), for inactives: top-dose activity change, positive = activation, hits mostly activators; 2.8% of 210,000 active; also: % of control where 0% means no effect; nearly all actives have a fitted effect of over 55% in size
#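 HEK293 cells carry an SMN2 minigene-luciferase reporter in which exon 7 inclusion puts luciferase in frame. Cells were seeded at 2000 cells/well, attached for 10-12 hours, then exposed to compounds for 30-36 hours at 37C before ONE-Glo luminescence.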
# ELG1 DNA repair: inhibitors of ELG1-dependent DNA repair in HEK293T cells. Potency, µM (top dose mostly 46.1 µM), for the others: at the top dose activity change, negative = inhibition, actives largely listed as inhibitors. HEK293T ELG1-luciferase reporter, luminescence, 16 h; DNA damage induced by 5-fluorouridine. 2.3% of 330,000 active; also: % is scaled to controls: 0 for no effect and ±100 for the full control effect; nearly all actives have a fitted effect of over 55% in size
#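 Quantitative HTS, concentration-response format. 2,000 cells/well co-treated with 5-fluorouridine and compound, 16 hr in 5% CO2 at 37 °C; ONE-Glo luminescence read after 30 min.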
# NPC1 promoter act: activates the NPC1 promoter. Huh7 NPC1 promoter luciferase reporter, 24 h. Potency, µM (doses to about 9.22 µM), inactives show at the highest dose activation, most hits filed as activators. AID 485313. 2.4% of 320,000 active; also: % of control where 0% means no effect; nearly all actives have a fitted effect of over 60% in size
#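 Stably transfected Huh7 (NPC1 promoter→luciferase), 1500 cells/well in Opti-MEM + 10% FBS, 2 h settle, then compound 24 h at 37 °C. Luminescence after 10 min with Amplite reagent.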
# * hit, by the source's call; ? = inconclusive; · = no result given; [ ] = another dose, or the depositor's remark. A selection: hits, their analogues and other compounds. The true share with any hit is near 9.2%. Calls follow the shape of the dose curve; as a rule, active = well fitted curve in the direction sought with a large enough effect; inconclusive = small, poorly fitted or top-dose-only effect, or another doubt; inactive = no such curve, though single readings can be large; an effect the other way counts as inactive or inconclusive. Potency is read from the fitted curve at half-maximal effect.
SMILES,ELG1 genotoxic,FLuc counter,Rab9 promoter act,SMN2 splice enh,ELG1 DNA repair,NPC1 promoter act
O=c1[nH]c(SCc2ccccc2)nc2ccsc12,15.6%,16.9µM*,8.2%,?,?,6.5%
CC(=O)Nc1ccc(N2C(=O)CC(Sc3nc(C)cc(C)n3)C2=O)cc1 (stereo not drawn),1.2%,-1.3%,9.3%,·,-3.4%,-2.3%
NS(=O)(=O)c1ccc(Nc2nc(-c3ccc4ccccc4c3)cs2)cc1,-0.8%,-11.5%,4.8%,-46.6%,-19.1%,-5.5%
COc1ccc(/C=C/C(=O)NC(=S)N2CCN(c3ccccn3)CC2)cc1OC,-3.5%,23.9µM*,-3.4%,·,-29.4%,-4.3%
CCOC(=O)C1CCN(C(=O)C(C)N(c2ccc(Oc3ccccc3)cc2)S(C)(=O)=O)CC1 (stereo not drawn),-9.9%,5.2%,-43.9%,·,-6.9%,-22.3%
COc1ccc(OC)c(Nc2ncnc3c2cnn3-c2ccc(C)cc2)c1,·,-14.5%,·,·,·,·
N[C@@]1(C(=O)O)CN[C@@H](C(=O)O)C1,·,·,·,-6.9%,·,·
O=C(N/N=C/c1c[nH]c2ccccc12)c1cc(-c2ccccc2)n[nH]1,-4.3%,12µM*,0.1%,2.1%,?,-0.9%
COc1cccc(CSc2nc3ccccc3[nH]2)c1,?,4.26µM*,1µM*,15.8µM*,?,3.55µM*
O=C(Nc1ccc2nc3n(c(=O)c2c1)CCCCC3)c1cccc(C(F)(F)F)c1,·,-15.1%,·,2.4%,·,·
COC(=O)Cc1ccc(NC(=O)c2cccs2)cc1,15.1%,21.3µM*,2.82µM*,11.2µM*,?,?
COc1ccccc1N1CCN(C(=O)CCNS(=O)(=O)c2cc(Br)cnc2N)CC1,-9.2%,8.9%,-0.3%,·,5.1%,-3.5%
CC(C)(C)NC(=O)NC(=O)COc1ccccc1C#N,1.3µM*,8.49µM*,1.58µM*,?,?,3.98µM*
CCOc1cc(C(=O)Nc2ccc3c(c2)n(C)c(=O)c(=O)n3C)cc(OCC)c1OCC,·,-2.2%,·,3.8%,·,·
Brc1ccc(-c2cn3cc(Cc4ccccc4)sc3n2)cc1,·,0.338µM*,·,8.4%,·,·
O=C(O)c1cc(N/N=C/C=C/c2ccccc2)ccc1Cl,9.2µM*,7.57µM*,0.355µM*,10µM*,?,0.398µM*
Cc1cc(Nc2ccc(Cl)cc2)nc(N)n1,?,19µM*,?,15.9%,?,?
CCc1ccc(NC(=O)Cn2c(=O)n(CCCC(=O)NCCc3ccc(OC)c(OC)c3)c(=O)c3ccccc32)cc1,·,2.1%,·,6.4%,·,·
O=C(NCCc1ccccc1)c1cccc(Br)c1,?,21.3µM*,2µM*,·,?,3.55µM*
CC(C(=O)O)C1CCC2C3CC=C4CC(O)CC[C@@]4(C)C3CC[C@]12C (stereo partly drawn),·,·,·,-5.5%,·,·
CCN(CC(=O)O)C(=O)c1cccnc1,·,·,·,-12.4%[9.22 µM],·,·
Cc1ccc(-c2cc(C(=O)N3CCCCC3)c3ccccc3n2)cc1C,5.1%,2.39µM*,8.4%,·,?,18.2%
Cc1ccccc1OCc1nc2ccccc2c(=O)n1/N=C/c1ccco1,-1.9%,?,12.1%,6.8%,?,13.9%
Cc1ccc(C(=O)/C=C/Nc2cccc([N+](=O)[O-])c2)o1,?,5.36µM*,3.16µM*,14.1µM*,?,?
CCn1cc(C(=O)NCc2ccc(C)cc2)c(=O)c2cc(S(=O)(=O)N(C)C)ccc21,-0.9%,-1.4%,0.9%[1.84 µM],·,20.6µM*,-3.8%
C=CCn1cn[nH]c1=S,0.2%,0.0%,-0.4%,-0.8%,1.9%,-0.5%
O=c1c2ccccc2nc(COc2ccccc2)n1/N=C/c1cn[nH]c1-c1ccccc1,-5.6%,0.5%,-10.6%,-28.8%,6.51µM*,-2.9%
Cc1sc(NC(=O)c2cccc(N3C(=O)CCC3=O)c2)nc1-c1ccccc1,4.3%,4.78µM*,0.2%,·,2.5%,12.0%
